# Where “and” joins values, the source holds several entries; their conditions need not be identical. Equal entries are not always repeated. Results filed as inconclusive are left out. Where a structure was tested more than once in an assay, its records may differ in their call. Values without a mark were called inactive. Calls come from the whole dose curve; as a rule, active = well fitted inhibition curve with a large enough effect; inconclusive = small, poorly fitted or top-dose-only effect; inactive = flat fitted curve, though single readings scatter. Where a SMILES comes first, the peptide text is derived from it. Bridges are numbered along the chain shown (N, C = ends). [ ]: non-standard residue; d: D form. The star is where a group is joined. X2 = CC[C@H](C)CCCCC(=O)*; Orn = NCCC[C@H](N)C(=O)O; Dab = NCC[C@H](N)C(=O)O; Mpa = O=C(O)CCS
# Assay: Drug repurposing screens with cells derived from glioblastoma tumor samples (AID 1345199); note: nearly all actives have a fitted effect of over 40% in size
# Conditions: GBM patient neurospheres viability, ATP luminescence, 48 h; at 45.9 µM (top of the series); tumour line D
# Procedure, shortened: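 Four patient lines of CD133+ GBM neurospheres were screened at several concentrations; hits were retested in those lines plus three slower-growing GBM lines, using 48-hour treatment and ATP-based viability.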
# % is set by controls: 0 for no effect and ±100 for the full control effect.
row,SMILES,"activity, negative = cell killing"
1,CCC(CN)CC(C)CCNCC(O)CNCC(C)CC(CC)CN (centres undefined),-7.35%
2,C=C1CC2C3CCC4=CC(=O)C=C[C@]4(C)[C@@]3(F)[C@@H](O)C[C@]2(C)[C@@]1(O)C(=O)COC(C)=O (some centres undefined),11.1%
3,O=C1O[C@H]2[C@H](O)[C@@H]1OC(O)[C@H]2O (some centres undefined),-9.05%
4,O=C(Cn1cnnn1)N[C@@H]1C(=O)N2C(C(=O)O)=C(CSc3nncs3)CS[C@H]12,-5.02% and -0.39%
5,O=C(Nc1ccc(/C=C/c2ccc(NC(=O)c3cc(S(=O)(=O)O)c4cccnc4c3O)cc2S(=O)(=O)O)c(S(=O)(=O)O)c1)c1cc(S(=O)(=O)O)c2cccnc2c1O,6.57%
6,COc1ccc(CNCC(O)COc2ccc3[nH]c(=O)ccc3c2)cc1OC (centres undefined),-26.6%
7,O=C(O)[C@@H](O)[C@H](O)[C@H](O)[C@@H](O)C(=O)O (tested in a mixture with another compound),-10.8%
8,CC(=O)O[C@H]1CC[C@@]2(C)C(=CC[C@H]3[C@@H]4CC[C@H](C(C)=O)[C@@]4(C)CC[C@@H]32)C1,-28.1%
9,CC(C)(S)C(=O)N[C@@H](CS)C(=O)O,-24.6% and -16.1%
10,O=c1[nH]cnc2[nH]cc(CN3CCCCC3)c12,-0.491%
11,O=C(O)c1ccccc1[O-].O=C(O)c1ccccc1[O-].[Zn+2],-6.7%
12,CCC(=O)OCC(=O)[C@@]1(OC(=O)CC)[C@H](C)C[C@H]2[C@@H]3CCC4=CC(=O)C=C[C@]4(C)[C@@]3(F)[C@@H](O)C[C@@]21C,-9.28%
13,CN[C@@H]1CCc2[nH]c3ccc(C(N)=O)cc3c2C1,-11.6%
14,CN(C)Cc1ccccc1,4.8%
15,COc1ccc(C(=O)Nc2ccccc2CCC2CCCCN2C)cc1 (centres undefined),-17.7%
16,CCCCCCCCCCCCCCCC(=O)OC/C=C(C)/C=C/C=C(C)/C=C/C1=C(C)CCCC1(C)C,9.03%
17,O=C(O)CC(O)(CC(=O)O)C(=O)O,-16.4%

row,SMILES,"activity, negative = cell killing"
1,CCCCC(=O)O,6.9% and -1.28%
2,CN(C(=O)CO)c1c(I)c(C(=O)NCC(O)CO)c(I)c(C(=O)NCC(O)CO)c1I (centres undefined),-10.4%
3,CC(=O)OCC(=O)[C@@]1(O)[C@H](C)C[C@H]2[C@@H]3C[C@H](F)C4=CC(=O)C=C[C@]4(C)[C@H]3[C@@H](O)C[C@@]21C,2.28%
4,C[C@]12CC[C@@H]3c4ccc(OS(=O)(=O)O)cc4CC[C@H]3[C@@H]1CCC2=O,4.49%
5,COc1cc(C[C@@H]2NCCc3cc(O)c(O)cc32)cc(OC)c1OC,-12.2%
6,CCCCCCCCCC(=O)O,-10.5%
7,C=Cc1ccccc1,3.17%
8,CC[C@H](C)CCCCC(=O)N[C@@H](CCN)C(=O)N[C@H](C(=O)N[C@@H](CCN)C(=O)N[C@H]1CCNC(=O)[C@H]([C@@H](C)O)NC(=O)[C@H](CCN)NC(=O)[C@H](CCN)NC(=O)[C@H](CC(C)C)NC(=O)[C@@H](CC(C)C)NC(=O)[C@H](CCN)NC1=O)[C@@H](C)O (X2-[Dab]T[Dab][Dab][Dab][dL]L[Dab][Dab]T; lactam 4-C),12.6%
9,CC(C)(C)NC(=O)[C@H]1CC[C@H]2[C@@H]3CC=C4C=C(C(=O)O)CC[C@]4(C)[C@H]3CC[C@]12C,0.505%
10,C=CS(=O)(=O)O,-4.12%
11,C[C@@H]1C[C@H]2C3C[C@H](F)C4=CC(=O)C=CC4(C)[C@@]3(F)[C@@H](O)CC2(C)[C@@]1(O)C(=O)COC(=O)C(C)(C)C (some centres undefined),-10.7%
12,O=C(OCCO)c1ccccc1O,8.11%
13,c1cnc2cc3c(cc2n1)[C@@H]1CNC[C@H]3C1,-17.8%
14,COc1ccc(C2NC(=S)N3C(c4ccc(OC)c(OC)c4)NC(=S)N23)cc1OC (centres undefined),-8.84%
15,CCOc1ccc(C[C@H]2NC(=O)CCSSC[C@@H](C(=O)N3CCC[C@H]3C(=O)N[C@@H](CCCN)C(=O)NCC(N)=O)NC(=O)[C@H](CC(N)=O)NC(=O)[C@H]([C@@H](C)O)NC(=O)[C@H]([C@@H](C)CC)NC2=O)cc1 ([Mpa][dY](Et)ITNCP[Orn]G-NH2; disulfide 1-6),-4.59%
16,CCOC(=O)Cc1cccc(-c2cc(CCCCCCc3ccc(O[C@H]4O[C@H](COC(C)=O)[C@@H](OC(C)=O)[C@H](OC(C)=O)[C@@H]4OC(C)=O)c(-c4cccc(CC(=O)OCC)c4)c3)ccc2O[C@H]2O[C@H](COC(C)=O)[C@@H](OC(C)=O)[C@H](OC(C)=O)[C@@H]2OC(C)=O)c1,-4.61%
17,OC(CN1CCCCC1)c1cc(-c2ccccc2)on1 (centres undefined),-0.851%

# Source: PubChem BioAssay (NCATS)
